A number with no mark means an inactive call. Results filed as inconclusive are left out. Calls of active or inactive are those of the source. Unless noted, calls come from the whole dose curve.

Data on 7 molecules can be found in PubChem BioAssay (Tox21).

Assay [1] in a line: Nuclear factor erythroid 2-related factor 2/antioxidant responsive element (Nrf2/ARE) small molecule agonists: qHTS cell viability counter screen in human keratinocytes (AID 1919968; active = well fitted curve in the direction sought with a large enough effect in the repeat runs; an effect the other way counts as inactive or inconclusive; note: nearly all actives have a fitted effect of over 55% in size). A digest of the protocol: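 Parallel cytotoxicity read: KeratinoSens HaCaT cells, compound treatment 23 h, viability by CellTiter-Fluor fluorescence 1 h post-reagent.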
(In general: In qHTS, concentration-response curves come from the screen itself.)

A short description of assay [2]: Nuclear factor erythroid 2-related factor 2/antioxidant responsive element (Nrf2/ARE) small molecule agonists: luciferase reporter gene qHTS assay in human keratinocytes (AID 1919969). Note: nearly all actives have a fitted effect of over 35% in size. For orientation: A reporter such as luciferase makes a cellular process visible.
In assay [3] the target is Gonadotropin-releasing hormone receptor (Homo sapiens) (UniProt P30968). Description: Human gonadotropin-releasing hormone receptor (GnRHR) small molecule agonists, calcium flux assay in GnRHR-HEK293 cells (AID 1920063). Note: nearly all actives have a fitted effect of over 35% in size. A digest of the protocol:
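Calcium flux, agonist mode, human GnRHR stably integrated in HEK293; dye 1 h at 37 C before compound; Ex/Em=480/540 kinetic read, 3 min; 15 concentrations, triplicate.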
(Calcium assays in cells follow changes in intracellular calcium, usually with a dye or a luminescent sensor.)

Assay [4] deals with KiSS-1 receptor (Homo sapiens) (UniProt Q969F8). Description: Human kisspeptin (KISS1R) small molecule agonists, calcium flux assay in KISS1R-HEK293 cells (AID 1920064; active = well fitted curve in the direction sought with a large enough effect in the repeat runs; an effect the other way counts as inactive or inconclusive). A digest of the protocol:
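Triplicate 15-concentration series were applied to dye-loaded human KISS1R HEK293 cells, and agonist-evoked calcium fluorescence was captured for 3 min.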

Assay [5] is described as follows: G protein-coupled receptor (GPCR) small molecule agonists, calcium flux assay: HEK293 wild type cell line counter screen (AID 1920065). The method, boiled down: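 Non-specific calcium responders were flagged by adding DMSO-dissolved compounds to dye-loaded cells and reading 480/540 nm fluorescence each second for 3 min; ATP served as positive control.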
Assay [6] can be described thus: p53 small molecule agonists, cell-based qHTS assay with human liver microsomes: qHTS cell viability counter screen (AID 1963579). Note: nearly all actives have a fitted effect of over 45% in size. The method, boiled down: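 Tox21 library compounds, delivered from DMSO stocks, were tested on p53RE-bla cells together with 0.5 mg/mL human liver microsomes and 0.5 mg/mL NADPH (final) over 16 h at 37 C; CellTiter-Glo luminescence served as the cytotoxicity measure.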

Assay [7] is described as follows: p53 small molecule agonists, cell-based qHTS assay with rat liver microsomes: qHTS cell viability counter screen (AID 1963580). Note: nearly all actives have a fitted effect of over 45% in size. A digest of the protocol: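 Cytotoxicity counter screen: intracellular ATP read by CellTiter-Glo luminescence in the p53 reporter wells. HCT-116 p53RE-bla cells were treated for 16 h at 37 C alongside rat liver microsomes and NADPH, each 0.5 mg/mL final.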

Assay [8] in a line: p53 small molecule agonists, cell-based qHTS assay: qHTS cell viability counter screen (AID 1963581). Note: nearly all actives have a fitted effect of over 45% in size. A digest of the protocol:
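Multiplexed with the reporter read, a CellTiter-Glo step (30 min, room temperature) gauges ATP-based viability of HCT-116 p53RE-bla cells after 16 h compound incubation at 37 C.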

Assay [9] has as its target 5-hydroxytryptamine receptor 2A (Homo sapiens) (UniProt P28223). Description: 5-hydroxytryptamine receptor 2A (HTR2A) small molecule antagonists, cell-based qHTS assay (AID 1963586). Note: nearly all actives have a fitted effect of over 45% in size. Note: potency is the fitted concentration of half-maximal effect. A digest of the protocol:
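CHO cells stably expressing human HTR2A were plated for 18 h at 37 C, then loaded with calcium dye for 1 h. Compounds were preincubated 5 min at room temperature before DOI (4 nM solution) was added. Kinetic fluorescence was read for 3 min.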

The target is the same in assay [10]. Description: 5-hydroxytryptamine receptor 2A (HTR2A) small molecule agonists, cell-based qHTS assay (AID 1963587). Note: nearly all actives have a fitted effect of over 30% in size. Note: potency is the fitted concentration of half-maximal effect. The method, boiled down: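 Kinetic calcium-flux fluorescence (2 min, 1 sec intervals) after compound addition in agonist mode. HTR2A-CHO cells were cultured 18 h, then dye-loaded 1 h at 37 C.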
Assay [11] deals with Muscarinic acetylcholine receptor M1 (Homo sapiens) (UniProt P11229). Description: Cholinergic receptor muscarinic 1 (CHRM1) small molecule antagonists, cell-based qHTS assay (AID 1963588). Note: nearly all actives have a fitted effect of over 40% in size. Note: potency is the fitted concentration of half-maximal effect. A digest of the protocol:
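Compounds were tested at 15 concentrations in three independent runs. Dye-loaded CHRM1-CHO cells were exposed 5 min at room temperature before stimulation by acetylcholine added at 50nM. Intracellular calcium was read kinetically on FDSS for 3 min.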

The target is the same in assay [12]. As to the kind of experiment: Cholinergic receptor muscarinic 1 (CHRM1) small molecule agonists, cell-based qHTS assay (AID 1963589). Note: nearly all actives have a fitted effect of over 35% in size. The method, boiled down:
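qHTS, 15-point titration, 3 independent runs: compounds pin-transferred onto dye-loaded CHRM1-CHO cells (human M1), calcium fluorescence followed every second to detect agonism.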

Assay [13] is described as follows: cAMP Responsive Elements (CRE) small molecule agonists, cell-based qHTS assay (AID 1963590). The method, boiled down:
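Quantitative HTS for CRE agonists: HEK 293T CRE-bla cells, overnight plating, 3 h compound incubation at 37 C/5% CO2, then 2 h room-temperature LiveBLAzer B/G FRET substrate loading.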

Assay [14] is described as follows: cAMP Responsive Elements (CRE) small molecule antagonists, cell-based qHTS assay (AID 1963591; active = well fitted inhibition curve with a large enough effect in the signal ratio in the repeat runs, not every such curve was filed as active; the % refers to the signal ratio). A digest of the protocol: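 Fluorescence intensity from cleaved LiveBLAzer B/G substrate (2 h, room temperature) quantified CRE-bla activity in HEK 293T cells exposed 3 h to compound with 0.25 uM final NKH477.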
In assay [15] the target is Beta-2 adrenergic receptor (Homo sapiens) (UniProt P07550). Description: Adrenergic beta2 receptor (ADRB2) small molecule antagonists, cell-based qHTS assay (AID 1963592). Note: nearly all actives have a fitted effect of over 50% in size. Note: potency is the fitted concentration of half-maximal effect. A digest of the protocol:
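Assay format: CHO-ADRB2 cells, 18-20hr seeding at 37C/5% CO2, then compound plus 1nM isoproterenol agonist mix for 0.5hr RT. Homogeneous time-resolved fluorescence cAMP detection after 1hr, expressed as 665/615 nm ratio.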

Assay [16] deals with D(2) dopamine receptor (Homo sapiens) (UniProt P14416). Description: Dopamine D2 receptor (DRD2) small molecule agonists, cell-based qHTS assay (AID 1963594). Note: nearly all actives have a fitted effect of over 35% in size. A digest of the protocol:
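cAMP accumulation in DRD2-HEK293 cells measured by HTRF after 1 h detection; compounds added 10 min before NKH477 (200nM […]) forskolin-analogue stimulation, 30 min at room temperature, with Ro20-1724 present at 0.1 mM final.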

Assay [17] has the same target. As to the kind of experiment: Dopamine D2 receptor (DRD2) small molecule antagonists, cell-based qHTS assay (AID 1963595; active = well fitted inhibition curve with a large enough effect in the signal ratio in the repeat runs, with a control signal flat; the % refers to the signal ratio; note: potency is the fitted concentration of half-maximal effect). The method, boiled down:
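HEK293 cells stably expressing DRD2 were preincubated with 0.1 mM Ro20-1724, then with compound for 10 min at room temperature. Cells were stimulated with 200 nM NKH477 plus 12 nM quinpirole for 30 min, and cAMP was read by HTRF.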

Sequence of 5-hydroxytryptamine receptor 2A (Homo sapiens) (P28223 whole entry, looked up): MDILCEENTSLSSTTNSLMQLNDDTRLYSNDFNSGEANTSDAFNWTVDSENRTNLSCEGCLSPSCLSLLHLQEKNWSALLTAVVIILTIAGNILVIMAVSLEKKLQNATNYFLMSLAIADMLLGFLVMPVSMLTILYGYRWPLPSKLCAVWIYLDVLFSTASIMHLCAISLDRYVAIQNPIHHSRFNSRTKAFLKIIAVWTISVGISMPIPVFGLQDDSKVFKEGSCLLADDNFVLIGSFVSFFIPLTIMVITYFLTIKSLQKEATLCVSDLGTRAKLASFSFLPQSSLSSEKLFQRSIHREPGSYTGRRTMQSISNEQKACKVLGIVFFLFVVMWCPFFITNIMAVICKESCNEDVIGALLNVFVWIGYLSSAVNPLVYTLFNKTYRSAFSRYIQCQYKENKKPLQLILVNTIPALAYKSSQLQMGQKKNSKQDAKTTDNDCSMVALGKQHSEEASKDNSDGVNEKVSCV
Sequence of KiSS-1 receptor (Homo sapiens) (Q969F8 whole entry, looked up): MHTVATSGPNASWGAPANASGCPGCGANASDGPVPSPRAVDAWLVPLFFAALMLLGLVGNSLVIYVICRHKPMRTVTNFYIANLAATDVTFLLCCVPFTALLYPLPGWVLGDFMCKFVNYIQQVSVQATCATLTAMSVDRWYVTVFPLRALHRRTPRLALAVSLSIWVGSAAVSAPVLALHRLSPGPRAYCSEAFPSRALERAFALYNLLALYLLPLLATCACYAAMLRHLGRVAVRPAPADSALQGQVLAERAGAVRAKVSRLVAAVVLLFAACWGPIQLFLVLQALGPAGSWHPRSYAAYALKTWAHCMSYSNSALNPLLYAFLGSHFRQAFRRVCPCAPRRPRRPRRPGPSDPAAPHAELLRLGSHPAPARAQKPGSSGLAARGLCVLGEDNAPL
Sequence of Gonadotropin-releasing hormone receptor (Homo sapiens) (P30968 whole entry, looked up): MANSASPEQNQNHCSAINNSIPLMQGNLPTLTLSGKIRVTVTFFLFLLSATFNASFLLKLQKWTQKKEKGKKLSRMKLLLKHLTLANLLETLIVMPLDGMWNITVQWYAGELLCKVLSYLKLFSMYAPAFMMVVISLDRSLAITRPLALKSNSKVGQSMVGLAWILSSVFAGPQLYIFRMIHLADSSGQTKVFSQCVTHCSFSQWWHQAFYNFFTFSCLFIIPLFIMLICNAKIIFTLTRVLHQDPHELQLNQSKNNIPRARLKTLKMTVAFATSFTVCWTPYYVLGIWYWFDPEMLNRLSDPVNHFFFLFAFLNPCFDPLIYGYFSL
Sequence of Muscarinic acetylcholine receptor M1 (Homo sapiens) (P11229 whole entry, looked up): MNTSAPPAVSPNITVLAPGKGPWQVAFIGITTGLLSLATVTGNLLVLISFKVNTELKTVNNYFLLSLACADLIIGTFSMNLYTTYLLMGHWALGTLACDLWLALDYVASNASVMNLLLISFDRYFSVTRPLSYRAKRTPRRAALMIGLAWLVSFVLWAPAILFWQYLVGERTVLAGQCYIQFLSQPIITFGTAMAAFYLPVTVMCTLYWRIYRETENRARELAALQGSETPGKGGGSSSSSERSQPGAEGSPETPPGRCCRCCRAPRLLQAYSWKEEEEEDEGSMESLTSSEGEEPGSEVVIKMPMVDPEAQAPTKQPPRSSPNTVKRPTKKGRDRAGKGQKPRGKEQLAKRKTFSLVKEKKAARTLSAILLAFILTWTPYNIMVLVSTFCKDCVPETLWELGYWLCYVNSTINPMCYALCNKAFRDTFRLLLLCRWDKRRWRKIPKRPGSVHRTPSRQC
Sequence of D(2) dopamine receptor (Homo sapiens) (P14416 whole entry, looked up): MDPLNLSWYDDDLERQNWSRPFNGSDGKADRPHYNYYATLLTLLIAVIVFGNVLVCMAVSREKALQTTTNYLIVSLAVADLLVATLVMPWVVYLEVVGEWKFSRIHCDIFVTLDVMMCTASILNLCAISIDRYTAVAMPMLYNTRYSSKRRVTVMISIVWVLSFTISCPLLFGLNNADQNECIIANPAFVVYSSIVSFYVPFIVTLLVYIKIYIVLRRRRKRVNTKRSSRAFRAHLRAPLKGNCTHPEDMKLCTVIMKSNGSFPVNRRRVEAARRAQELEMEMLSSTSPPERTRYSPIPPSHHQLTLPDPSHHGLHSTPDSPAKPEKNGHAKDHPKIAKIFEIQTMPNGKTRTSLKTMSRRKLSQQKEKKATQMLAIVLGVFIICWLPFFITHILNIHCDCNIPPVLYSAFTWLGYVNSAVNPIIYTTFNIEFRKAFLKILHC
Sequence of Beta-2 adrenergic receptor (Homo sapiens) (P07550 whole entry, looked up): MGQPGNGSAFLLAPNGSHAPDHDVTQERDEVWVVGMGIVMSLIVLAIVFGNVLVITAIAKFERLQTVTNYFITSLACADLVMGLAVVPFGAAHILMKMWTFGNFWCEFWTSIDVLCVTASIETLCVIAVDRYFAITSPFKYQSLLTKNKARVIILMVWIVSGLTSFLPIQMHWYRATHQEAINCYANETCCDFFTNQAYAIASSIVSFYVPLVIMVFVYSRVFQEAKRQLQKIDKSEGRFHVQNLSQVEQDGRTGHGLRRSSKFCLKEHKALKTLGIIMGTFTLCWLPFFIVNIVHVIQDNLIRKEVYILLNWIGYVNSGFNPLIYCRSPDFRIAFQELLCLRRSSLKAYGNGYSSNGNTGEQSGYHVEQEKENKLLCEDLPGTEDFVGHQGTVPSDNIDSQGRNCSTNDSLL

`CO[C@]12C[C@@H](COC(=O)c3cncc(Br)c3)CN(C)[C@@H]1Cc1cn(C)c3cccc2c13`: the Potency result in assay [1], in assay [2], in assay [3], in assay [4], in assay [5] and in assay [6] was “inactive” throughout. Also, the Potency entry in assay [7], in assay [8], in [12], in [13], in [14] and in [16] was “inactive” in each case. For the same molecule, the Potency was 0.0729 µM (active) in assay [9]; 0.0849 µM (active) in [10]; 8.18 µM (active) in assay [11]; 13.3 µM (active) in assay [15]; 26.6 µM (active) in [17].
`Clc1cccc(C(c2ccc3nc[nH]c3c2)n2ccnc2)c1` (configuration not stated): the Potency entry in assay [1], in [2], in assay [3], in assay [4], in assay [5] and in [6] was “inactive” in each case. Further, the Potency result in assay [7], in assay [8], in assay [9], in [10], in [11] and in [12] was “inactive” throughout. The Potency result in assay [13], in assay [14], in assay [15], in [16] and in assay [17] was “inactive” each time.
For `CC[N+](CC)(CC(=O)Nc1c(C)cccc1C)Cc1ccccc1` (tested in a mixture with another compound), the Potency entry in assay [1], in [2], in [3], in assay [4], in [5] and in [6] was “inactive” throughout. In addition, the Potency result in [7], in [8], in assay [9], in assay [10], in assay [11] and in [12] was “inactive” throughout. In addition, the Potency entry in assay [13], in [14], in assay [16] and in assay [17] was “inactive” in each case.
In the case of `O=C1CCCN1C1CCCCC1`, the Potency result in assay [1], in [2], in assay [3], in assay [4], in assay [5] and in assay [6] was “inactive” each time. The Potency result in [7], in assay [8], in assay [9], in assay [10], in assay [11] and in assay [12] was “inactive” throughout. Moreover, the Potency result in assay [13], in [14], in assay [15], in [16] and in [17] was “inactive” each time.
With `COc1cccc2sc(N)nc12`, the Potency entry in assay [1], in assay [2], in assay [3], in assay [4], in [5] and in [6] was “inactive” in each case. The Potency entry in assay [7], in [8], in [9], in [10], in assay [11] and in assay [12] was “inactive” each time. The Potency entry in assay [13], in [14], in assay [15], in assay [16] and in [17] was “inactive” each time.
Consider `C=C(C)C(=O)OCCO`, for which the Potency result in assay [1], in [2], in assay [3], in [4], in assay [5] and in assay [6] was “inactive” throughout. Also, the Potency result in [7], in assay [8], in assay [9], in assay [10], in assay [11] and in [12] was “inactive” throughout. For the same molecule, the Potency result in assay [13], in assay [14], in assay [16] and in assay [17] was “inactive” each time.
`COc1cc(OC)c2ccc(=O)oc2c1`: the Potency entry in assay [1], in assay [2], in [3], in [4], in assay [5] and in assay [6] was “inactive” each time. The Potency result in assay [7], in assay [8], in [9], in [10], in [11] and in assay [12] was “inactive” each time. The Potency entry in [13], in [14], in assay [15], in [16] and in assay [17] was “inactive” in each case.
